Test results reported in PubChem BioAssay (EPA / NIEHS).
Results filed as inconclusive are left out. Active and inactive are the calls of the source. Rule for the calls, unless noted: active = hit-call score of the fitted dose curve at least 0.9, where 1 is the maximum; inactive = score below 0.9.

Columns and labels:
[1] = biological target: Aryl hydrocarbon receptor (Homo sapiens) (UniProt P35869); test: ATG_Ahr_CIS: Attagene CIS-FACTORIAL HepG2 Assay for human Aryl Hydrocarbon Receptor (Ahr) (AID 2282930); settings: HepG2 AhR cis-factorial reporter transcription; actives raise or lower the signal
How it was run: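 Endogenous factor activity is tracked through cis-promoter reporter units transfected into HepG2 cells. Transcript levels at 24 h are read by fluorescent RT-PCR and capillary electrophoresis, with activity in either direction scored relative to DMSO.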

[2] = ATG_M_19_CIS: Attagene CIS-FACTORIAL HepG2 Assay for M19 Transcription Factor (Internal Marker) (AID 2282939); settings: HepG2 Attagene CIS-FACTORIAL M19 internal marker reporter; actives raise or lower the signal
How it was run: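 HepG2 cells transiently transfected with cis-regulated multiplexed reporter units, dosed 24 h. Reporter mRNA quantified by RT-PCR and capillary electrophoresis; internal background marker fitted bidirectionally versus DMSO.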

[3] = ATG_FoxO_CIS: Attagene CIS-FACTORIAL HepG2 Assay for human Forkhead box O (FoxO) (AID 2282943); settings: HepG2 Attagene cis-reporter, FoxO element, mRNA; actives raise or lower the signal
How it was run: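 Transfected HepG2 reporter cells exposed to test chemical for 24 h; reporter RNA measured by reverse transcription, PCR and fluorescent capillary electrophoresis; curves fitted for increases and decreases against DMSO.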

[4] = biological target: Hepatocyte nuclear factor 6 (Homo sapiens) (UniProt Q9UBC0); test: ATG_HNF6_CIS: Attagene CIS-FACTORIAL HepG2 Assay for human Hepatocyte Nuclear Factor 6 (HNF6) (AID 2282952); settings: HepG2 Attagene cis-factorial HNF6 reporter transcription; actives raise or lower the signal
How it was run: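 Reporter mRNA induction or loss in HepG2 after 24 h exposure; transient cis-MRTU transfection; fragments quantified by capillary electrophoresis; bidirectional analysis, DMSO as negative control.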

[5] = ATG_PBREM_CIS: Attagene CIS-FACTORIAL HepG2 Assay for human Phenobarbital-responsive Enhancer Module (PBREM) (AID 2282955); settings: HepG2 PBREM cis-reporter, Attagene multiplexed transcription; actives raise or lower the signal
How it was run: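 HepG2 cells transiently transfected with multiple cis-regulated reporter transcription units; endogenous factor activity at the PBREM element measured as reporter mRNA 24 h after dosing, via RT-PCR and capillary electrophoresis of fluorescent fragments; bidirectional fitting versus DMSO.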

[6] = biological target: Transcription factor Sp1 (Homo sapiens) (UniProt P08047); test: ATG_Sp1_CIS: Attagene CIS-FACTORIAL HepG2 Assay for human Specificity Protein 1 (Sp1) (AID 2282961); settings: HepG2 Sp1 cis-reporter transcription, actives raise or lower the signal
How it was run: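 HepG2 cells transiently transfected with multiple reporter transcription units driven by cis-regulatory elements; Sp1-responsive reporter mRNA measured 24 h after dosing by RT-PCR and capillary electrophoresis fluorescence, fitted bidirectionally against DMSO baseline.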

[7] = ATG_SREBP_CIS: Attagene CIS-FACTORIAL HepG2 Assay for human Sterol Regulatory Element Binding (SREBP) (AID 2282962); settings: HepG2 Attagene cis-factorial SREBP reporter, mRNA; actives raise or lower the signal
How it was run: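 Transfected HepG2 (cis-regulated reporter library, endogenous TFs) → compound 24 h → total RNA → oligo(dT) RT → reporter-specific PCR → FAM primer extension, HpaI cut → CE fluorescence. Fit bidirectional vs DMSO.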

[8] = ATG_TA_CIS: Attagene CIS-FACTORIAL HepG2 Assay for human TA Basal Promoter (AID 2282964); settings: HepG2 Attagene CIS-factorial TA basal promoter reporter; actives raise or lower the signal
How it was run: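 HepG2 cells transiently transfected with multiple reporter units under cis promoter elements, reporting endogenous transcription factor activity; this endpoint tracks the TA basal promoter as background control. Reporter mRNA after 24 h dosing measured by RT-PCR/capillary electrophoresis; bidirectional fits versus DMSO.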

[9] = ATG_TCF_b_cat_CIS: Attagene CIS-FACTORIAL HepG2 Assay for human T-Cell-Factor with beta-catenin (TCF/b-cat) (AID 2282965); settings: HepG2 TCF/beta-catenin cis-reporter transcription, actives raise or lower the signal
How it was run: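 Cells of the HepG2 line carry transiently transfected reporter units whose promoters respond to endogenous factors. Twenty-four hours post-dosing, reporter mRNA induction is measured by fluorescent RT-PCR and capillary electrophoresis, with DMSO as baseline.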

[10] = ATG_TAL_CIS: Attagene CIS-FACTORIAL HepG2 Assay for human TAL Basal Promoter (AID 2282966); settings: HepG2 Attagene cis-factorial TAL promoter reporter; actives raise or lower the signal;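 note: background control endpoint measuring basal TAL promoter reporter mRNA not a specific factor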
How it was run: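 Readout: reporter mRNA, fluorescence by CE. System: HepG2, transient multi-reporter transfection, endogenous TF activity. Exposure: 24 h. Analysis: bidirectional, DMSO-normalized; background control.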

[11] = ATG_TGFb_CIS: Attagene CIS-FACTORIAL HepG2 Assay for human Transforming Growth Factor (TGF) (AID 2282967); settings: HepG2 Attagene CIS TGFb reporter, mRNA transcription; actives raise or lower the signal
How it was run: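 HepG2 cells transiently transfected with cis-promoter-driven multiple reporter units measure endogenous TF activity; reporter mRNA quantified at 24 h by RT-PCR, FAM labeling, HpaI digestion and capillary electrophoresis. Bidirectional fit vs DMSO.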

[12] = ATG_VDRE_CIS: Attagene CIS-FACTORIAL HepG2 Assay for human Vitamin D Receptor Element (VDRE) (AID 2282968); settings: HepG2 VDRE cis-reporter transcription, actives raise or lower the signal
How it was run: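 Transiently transfected HepG2 cells carrying cis-regulated reporter transcription units were exposed for 24 h. Reporter mRNA was measured by RT-PCR with fluorescent labelling and capillary electrophoresis, and fitted in both directions against DMSO.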

[13] = biological target: X-box-binding protein 1 (Homo sapiens) (UniProt P17861); test: ATG_Xbp1_CIS: Attagene CIS-FACTORIAL HepG2 Assay for human X-box Binding Protein 1 (XBP1) (AID 2282972); settings: HepG2 XBP1 cis-element reporter, Attagene multiplex; actives raise or lower the signal
How it was run: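 HepG2, transient MRTU transfection (cis-promoter driven), 24 h compound exposure. Total RNA → oligo(dT) RT → PCR → 6-FAM labeling → HpaI cut → CE. Bidirectional fit vs DMSO.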

[14] = biological target: Transcriptional activator Myb (Homo sapiens) (UniProt P10242); test: ATG_Myb_CIS: Attagene CIS-FACTORIAL HepG2 Assay for human Myeloblastosis (Myb) Proto-Oncogene Transcription Factor (AID 2282986); settings: HepG2 Attagene CIS-FACTORIAL Myb reporter transcription; actives raise or lower the signal
How it was run: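 HepG2 cells were transiently transfected with cis-regulated multiple reporter transcription units reflecting endogenous Myb activity, then exposed to compound for 24 hours. Reporter mRNA was measured by RT-PCR with capillary electrophoresis; bidirectional fitting versus DMSO baseline.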

[15] = biological target: Nuclear respiratory factor 1 (Homo sapiens) (UniProt Q16656); test: ATG_NRF1_CIS: Attagene CIS-FACTORIAL HepG2 Assay for human Nuclear Respiratory Factor 1 (NRF1) Orphan Gene (AID 2282987); settings: HepG2 NRF1 cis-element reporter, Attagene multiplex; actives raise or lower the signal
How it was run: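 HepG2 cells transiently transfected with multiple reporter transcription units under cis-regulatory promoter control, so endogenous transcription-factor activity is read. After 24 h compound exposure, reporter mRNA quantified by RT-PCR, fluorescent labelling, HpaI digestion and capillary electrophoresis; bidirectional fitting versus DMSO.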

[16] = ATG_NFI_CIS: Attagene CIS-FACTORIAL HepG2 Assay for human Nuclear Factor I (NFI) (AID 2282989); settings: HepG2 cis-regulatory reporter, NFI response element transcription; actives raise or lower the signal
How it was run: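 Endogenous TF activity in HepG2 cells transiently transfected with cis-element-driven multiplexed reporter units, read 24 h after dosing. Reporter mRNA quantified by RT-PCR, 6-FAM labelling, HpaI digestion and capillary electrophoresis; bidirectional fit versus DMSO.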

[17] = ATG_NF_kB_CIS: Attagene CIS-FACTORIAL HepG2 Assay for human Nuclear Factor Kappa B (NF-kB) (AID 2282991); settings: HepG2 Attagene cis-factorial NF-kB reporter mRNA; actives raise or lower the signal
How it was run: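 HepG2 cells transiently transfected with multiplexed cis-element reporter units measuring endogenous transcription factor activity; reporter mRNA read 24 h after dosing by RT-PCR, fluorescent labelling, HpaI digestion and capillary electrophoresis. Bidirectional fit against DMSO baseline.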

[18] = ATG_Oct_MLP_CIS: Attagene CIS-FACTORIAL HepG2 Assay for human Octamer-Binding Transcription Factor (Oct) (AID 2282993); settings: HepG2 Attagene cis-factorial Oct reporter, mRNA; actives raise or lower the signal
How it was run: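 HepG2 cells transiently transfected with cis-element-driven reporter transcription units (endogenous TF activity); 24 h compound exposure. Reporter mRNA quantified by RT-PCR, 6-FAM labelling, HpaI digestion and capillary electrophoresis; bidirectional fit versus DMSO baseline.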

[19] = biological target: Peroxisome proliferator-activated receptor gamma (Homo sapiens) (UniProt P37231); test: ATG_PPARg_TRANS: Attagene TRANS-FACTORIAL HepG2 Assay for human Peroxisome Proliferator-activated Receptor-gamma (PPARg) (AID 2283007; active = hit-call score of the fitted dose curve at least 0.9, where 1 is the maximum)
How it was run: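 HepG2 cells transiently transfected with multiplexed GAL4-UAS reporter units and exogenous chimeric NR-Gal4 proteins; reporter mRNA quantified after 24 h compound exposure by RT-PCR, fluorescent labelling, HpaI digestion and capillary electrophoresis; gain-of-signal fitted versus DMSO baseline.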

[20] = biological target: Nuclear receptor subfamily 1 group I member 2 (Homo sapiens) (UniProt O75469); test: ATG_PXR_TRANS: Attagene TRANS-FACTORIAL HepG2 Assay for human Pregnane X Receptor (PXR) (AID 2283008; active = hit-call score of the fitted dose curve at least 0.9, where 1 is the maximum)
How it was run: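 Read-out is fluorescence of labelled reporter cDNA fragments separated by capillary electrophoresis after RT-PCR and HpaI digestion. Source: HepG2 cells carrying PXR-GAL4/UAS reporter constructs, treated 24 h; activity fitted upward relative to DMSO.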

Measured: AC50

Sequence of Nuclear receptor subfamily 1 group I member 2 (Homo sapiens) (O75469 whole entry, looked up, the tested form may be a part): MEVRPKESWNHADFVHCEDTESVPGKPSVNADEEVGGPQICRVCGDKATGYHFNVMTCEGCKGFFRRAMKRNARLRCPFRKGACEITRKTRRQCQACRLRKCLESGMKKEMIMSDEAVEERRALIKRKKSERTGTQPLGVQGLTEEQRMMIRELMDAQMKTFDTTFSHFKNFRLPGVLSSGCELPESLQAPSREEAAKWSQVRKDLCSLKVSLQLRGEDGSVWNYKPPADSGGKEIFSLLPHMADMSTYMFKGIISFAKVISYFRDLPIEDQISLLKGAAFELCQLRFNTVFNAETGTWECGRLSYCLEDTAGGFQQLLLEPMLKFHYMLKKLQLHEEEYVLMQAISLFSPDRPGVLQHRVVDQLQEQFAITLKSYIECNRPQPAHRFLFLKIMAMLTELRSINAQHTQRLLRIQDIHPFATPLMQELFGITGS
Sequence of Aryl hydrocarbon receptor (Homo sapiens) (P35869 whole entry, looked up): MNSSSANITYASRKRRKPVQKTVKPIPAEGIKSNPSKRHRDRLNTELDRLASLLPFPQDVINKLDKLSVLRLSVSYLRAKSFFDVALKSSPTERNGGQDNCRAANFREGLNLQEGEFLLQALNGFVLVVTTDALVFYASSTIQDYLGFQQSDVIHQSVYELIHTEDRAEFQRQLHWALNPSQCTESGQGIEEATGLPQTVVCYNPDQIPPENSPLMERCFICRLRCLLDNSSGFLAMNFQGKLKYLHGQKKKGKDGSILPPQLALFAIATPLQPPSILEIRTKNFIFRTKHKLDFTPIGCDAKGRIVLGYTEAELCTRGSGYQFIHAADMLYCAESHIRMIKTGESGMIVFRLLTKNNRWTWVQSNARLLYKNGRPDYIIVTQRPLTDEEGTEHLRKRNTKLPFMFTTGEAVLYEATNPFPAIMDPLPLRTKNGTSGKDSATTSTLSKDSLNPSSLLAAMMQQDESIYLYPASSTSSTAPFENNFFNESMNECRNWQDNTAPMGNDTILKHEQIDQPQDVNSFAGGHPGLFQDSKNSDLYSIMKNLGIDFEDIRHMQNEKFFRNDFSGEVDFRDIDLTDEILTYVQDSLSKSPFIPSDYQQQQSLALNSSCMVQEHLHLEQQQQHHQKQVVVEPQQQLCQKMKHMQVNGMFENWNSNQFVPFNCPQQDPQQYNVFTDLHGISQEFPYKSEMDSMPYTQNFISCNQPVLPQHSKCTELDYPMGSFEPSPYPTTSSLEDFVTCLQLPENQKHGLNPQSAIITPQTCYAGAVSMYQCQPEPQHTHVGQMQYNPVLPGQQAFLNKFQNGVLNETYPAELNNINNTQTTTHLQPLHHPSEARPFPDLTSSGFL
Sequence of Nuclear respiratory factor 1 (Homo sapiens) (Q16656 whole entry, looked up): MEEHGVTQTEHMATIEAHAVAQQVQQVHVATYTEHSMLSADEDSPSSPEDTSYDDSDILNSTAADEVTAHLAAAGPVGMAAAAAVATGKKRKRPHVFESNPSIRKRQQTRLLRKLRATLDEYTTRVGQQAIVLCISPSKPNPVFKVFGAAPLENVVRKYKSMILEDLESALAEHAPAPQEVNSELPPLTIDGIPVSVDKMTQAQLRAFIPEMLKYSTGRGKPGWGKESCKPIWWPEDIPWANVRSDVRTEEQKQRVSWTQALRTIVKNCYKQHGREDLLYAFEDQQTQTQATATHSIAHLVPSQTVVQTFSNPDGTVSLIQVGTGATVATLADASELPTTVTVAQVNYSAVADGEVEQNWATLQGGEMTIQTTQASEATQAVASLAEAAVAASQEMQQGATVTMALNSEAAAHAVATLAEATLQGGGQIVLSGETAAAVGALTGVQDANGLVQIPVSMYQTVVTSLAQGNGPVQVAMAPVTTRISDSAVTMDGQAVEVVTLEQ
Sequence of Peroxisome proliferator-activated receptor gamma (Homo sapiens) (P37231 whole entry, looked up, the tested form may be a part): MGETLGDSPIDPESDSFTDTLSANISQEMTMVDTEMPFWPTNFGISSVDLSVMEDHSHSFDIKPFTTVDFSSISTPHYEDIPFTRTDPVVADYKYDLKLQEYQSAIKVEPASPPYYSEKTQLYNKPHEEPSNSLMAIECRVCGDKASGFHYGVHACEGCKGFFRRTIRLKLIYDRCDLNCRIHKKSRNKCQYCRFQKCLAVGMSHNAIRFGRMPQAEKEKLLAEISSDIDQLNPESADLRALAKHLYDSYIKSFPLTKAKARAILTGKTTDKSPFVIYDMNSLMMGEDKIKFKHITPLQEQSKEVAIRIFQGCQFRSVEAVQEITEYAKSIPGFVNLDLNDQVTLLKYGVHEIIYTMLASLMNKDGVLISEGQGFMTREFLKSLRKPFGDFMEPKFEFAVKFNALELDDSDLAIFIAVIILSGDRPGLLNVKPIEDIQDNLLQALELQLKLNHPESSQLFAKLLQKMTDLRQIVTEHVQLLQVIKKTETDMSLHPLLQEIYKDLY
Sequence of Transcriptional activator Myb (Homo sapiens) (P10242 whole entry, looked up): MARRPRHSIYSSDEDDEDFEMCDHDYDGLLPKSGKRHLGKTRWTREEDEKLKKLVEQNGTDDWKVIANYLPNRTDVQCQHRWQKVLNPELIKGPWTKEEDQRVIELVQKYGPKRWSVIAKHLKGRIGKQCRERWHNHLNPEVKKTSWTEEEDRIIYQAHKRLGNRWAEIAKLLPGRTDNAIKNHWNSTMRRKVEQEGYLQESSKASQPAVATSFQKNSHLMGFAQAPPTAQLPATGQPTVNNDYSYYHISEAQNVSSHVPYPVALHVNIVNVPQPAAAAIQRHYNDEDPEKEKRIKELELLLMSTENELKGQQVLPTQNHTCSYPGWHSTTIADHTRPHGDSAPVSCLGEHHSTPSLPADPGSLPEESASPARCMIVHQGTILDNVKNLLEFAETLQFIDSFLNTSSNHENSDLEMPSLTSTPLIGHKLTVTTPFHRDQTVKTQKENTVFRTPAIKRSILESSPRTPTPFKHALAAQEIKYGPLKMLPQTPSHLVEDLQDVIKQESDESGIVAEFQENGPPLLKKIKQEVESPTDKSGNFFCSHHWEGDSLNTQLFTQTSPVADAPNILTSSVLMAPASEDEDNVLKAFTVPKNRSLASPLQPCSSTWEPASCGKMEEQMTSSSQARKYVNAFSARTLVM
Sequence of X-box-binding protein 1 (Homo sapiens) (P17861 whole entry, looked up): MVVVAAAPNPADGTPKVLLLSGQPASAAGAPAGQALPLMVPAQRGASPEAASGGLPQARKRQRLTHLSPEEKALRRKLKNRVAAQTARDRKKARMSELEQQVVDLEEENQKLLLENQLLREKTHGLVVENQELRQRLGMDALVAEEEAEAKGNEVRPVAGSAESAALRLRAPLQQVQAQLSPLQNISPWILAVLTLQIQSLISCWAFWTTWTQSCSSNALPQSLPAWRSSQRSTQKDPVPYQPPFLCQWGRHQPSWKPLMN
Sequence of Transcription factor Sp1 (Homo sapiens) (P08047 whole entry, looked up): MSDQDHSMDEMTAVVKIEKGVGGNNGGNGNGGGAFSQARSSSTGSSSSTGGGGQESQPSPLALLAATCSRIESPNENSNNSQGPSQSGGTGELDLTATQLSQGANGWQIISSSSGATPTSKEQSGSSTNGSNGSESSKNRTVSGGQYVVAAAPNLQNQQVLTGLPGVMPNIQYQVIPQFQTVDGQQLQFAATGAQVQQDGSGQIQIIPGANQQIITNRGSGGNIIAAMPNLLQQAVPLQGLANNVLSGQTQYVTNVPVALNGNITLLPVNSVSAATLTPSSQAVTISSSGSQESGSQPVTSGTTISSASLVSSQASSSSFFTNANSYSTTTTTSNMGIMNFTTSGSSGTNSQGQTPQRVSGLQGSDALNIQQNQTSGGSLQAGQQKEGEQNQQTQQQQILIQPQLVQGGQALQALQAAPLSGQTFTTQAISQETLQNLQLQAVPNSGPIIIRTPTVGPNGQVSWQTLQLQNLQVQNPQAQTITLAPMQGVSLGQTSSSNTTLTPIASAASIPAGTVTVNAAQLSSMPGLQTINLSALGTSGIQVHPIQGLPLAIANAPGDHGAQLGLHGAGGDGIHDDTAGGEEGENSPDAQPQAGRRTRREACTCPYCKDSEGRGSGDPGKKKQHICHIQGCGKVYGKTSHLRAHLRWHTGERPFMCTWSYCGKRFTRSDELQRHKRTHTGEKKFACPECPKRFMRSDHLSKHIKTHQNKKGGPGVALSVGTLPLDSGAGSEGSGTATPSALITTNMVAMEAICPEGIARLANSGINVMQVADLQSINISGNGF
Sequence of Hepatocyte nuclear factor 6 (Homo sapiens) (Q9UBC0 whole entry, looked up, the tested form may be a part): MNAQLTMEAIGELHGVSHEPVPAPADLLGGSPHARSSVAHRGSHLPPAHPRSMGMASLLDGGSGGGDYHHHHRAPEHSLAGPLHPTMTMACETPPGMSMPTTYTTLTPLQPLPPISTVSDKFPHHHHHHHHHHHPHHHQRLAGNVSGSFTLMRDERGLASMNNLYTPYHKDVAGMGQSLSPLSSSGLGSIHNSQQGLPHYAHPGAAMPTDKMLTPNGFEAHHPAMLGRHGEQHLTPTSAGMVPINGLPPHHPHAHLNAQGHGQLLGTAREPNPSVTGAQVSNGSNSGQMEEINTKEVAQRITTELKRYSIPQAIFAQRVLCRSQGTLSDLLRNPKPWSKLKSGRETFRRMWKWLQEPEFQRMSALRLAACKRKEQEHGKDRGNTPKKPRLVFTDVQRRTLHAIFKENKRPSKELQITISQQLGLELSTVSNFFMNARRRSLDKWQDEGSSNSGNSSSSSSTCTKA

COC(=O)c1ccccc1S(=O)(=O)NC(=O)Nc1nc(C)cc(C)n1
inactive: all assays above

COc1cc(OC)nc(Oc2cccc(Oc3nc(OC)cc(OC)n3)c2C(=O)O)n1
active: [1] 57.5 µM
inactive: all other assays above

[Cl][Sb]([Cl])[Cl]
active: [9] 186 µM
not listed: [12] | [13] | [17] | [20]
inactive: all other assays above

CCCOC(=O)c1ccccc1C(=O)OCCC
active: [19] 86.3 µM | [20] 70.3 µM
not listed: [5] | [12]
inactive: all other assays above

O=C=Nc1ccccc1
active: [1] 9.05 µM
not listed: [13] | [20]
inactive: all other assays above

Oc1ccc(Cl)cc1
not listed: [19] | [20]
inactive: all other assays above

CCN(CC)C(=S)S
active: [19] 51.5 µM | [20] 3.68 µM
not listed: [5] | [13]
inactive: all other assays above

O=C1Nc2ccc(Cl)cc2C(c2ccccc2)=NC1O (configuration not stated)
active: [9] 28.9 µM
not listed: [4] | [13] | [15] | [16] | [17]
inactive: all other assays above

COc1cc(OC)c(OC)cc1C=O
not listed: [1]
inactive: all other assays above
